Hit rate of the full screen: of about 2,300 compounds, about 1,500 (65%) were called active. No rule for the calls is given here. The set was probably picked from earlier hits. Only a sample is shown.

Experimental findings from PubChem BioAssay AID2252 (Southern Research Specialized Biocontainment Screening …, 2010) are described below.

The assay can be described thus: PubChem AID 2252.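 Also: 100% = mean of untreated cell control wells.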 The following applies: THP-1 viability, CellTiter-Glo luminescence, 72 h; min viability: minimum viability across concentrations, stronger effect = lower value, concentration not given here; series mostly up to 50 µM. (Cellular ATP, detected with luciferase, serves as a proxy for viable cell number.)
Take `O=C(CCCOc1ccc(Cl)cc1Cl)NNC(=O)C1CCC1`: the call was inactive. Still for that read-out and setting: under `CCCCN1/C(=C/c2cccc[n+]2C)Sc2cc(NC(C)=O)ccc21` stands “inactive”; under `CC(C)CC(=O)N1CCN(C(=O)CCC2CCCC2)CC1`, “inactive”; under `O=C(NCc1cccnc1)C1c2ccccc2C(=O)N1Cc1ccccc1` (stereo unspecified), “inactive”.

For the compound `O=Cc1ccc(O)cc1O`, the call was inactive. For `CCC(C)NC(=O)c1cn(CC)c2cc(N3CCN(C)CC3)c(F)cc2c1=O` (stereo unspecified), the compound was called inactive.

On to `Cc1ccn2cc(-c3ccc4c(c3)NC(=O)CO4)nc2c1`, for which the call was inactive. Take `O=C(CN(C(=O)CNS(=O)(=O)c1ccccc1)C1CCCC1)NCc1ccco1`: the result was inactive. `O=c1[nH]cc(N=Cc2cc([N+](=O)[O-])ccc2O)c(=O)[nH]1`: the compound was classed as inactive. Regarding `CC(Sc1nc2ccccc2o1)C(=O)O` (stereo unspecified), the result was inactive. Regarding `Cc1cc(C)cc(CSc2nnc(C)c(=O)[nH]2)c1`, the compound was called inactive.

Take `CCCCN(C)C(=O)c1ccc(S(=O)(=O)N2CCOCC2)cc1`: the result was inactive.

For `COc1ccc(-c2nnn(-c3ccc(Cl)cc3Cl)c2N)cc1`, the compound was called inactive. With `Cc1cc(C)c2c(N)c(C(=O)c3ccc(Cl)c(Cl)c3)sc2n1`, the compound was classed as inactive. Still for that read-out and setting: under `Cn1c(-c2ccc(CN3CCCCC3)o2)nc2ccccc21` stands “inactive”; under `O=C(NCC1CCCO1)c1cc2ccccc2oc1=O` (stereo unspecified), “inactive”; under `CN(C)C(=O)CSc1nnc(Cc2ccc([N+](=O)[O-])cc2)o1`, “inactive”. Still for that read-out and setting: next, `CSc1nc2ccc(Cl)cc2[nH]1`: “inactive”; `Cn1cc(S(=O)(=O)NCC2CCCO2)c(=O)n(C)c1=O` (stereo unspecified): “inactive”. Still for that read-out and setting: under `CN1C2=CC=CC=CC2=[N+](C)C12C=CC(=[N+]([O-])[O-])C=C2[N+](=O)[O-]` (stereo unspecified) stands “inactive”; under `Cc1cc(N2CCCCC2)c(F)cc1[N+](=O)[O-]`, “inactive”. As for `O=C(N/N=C/c1ccc(-c2ccc(Br)cc2)o1)c1ccc2c(c1)OCO2`, the outcome was inactive. Take `Cc1ccc(-n2ncc3c(=O)[nH]cnc32)c(C)c1`: the compound was classed as inactive. With `CC(=O)N1CSCC1C(=O)N1CCN(c2ccc(N3CCOCC3)nn2)CC1` (stereo unspecified), the outcome was inactive.

As for `CCCCNC(=O)NS(=O)(=O)c1ccc(C(=O)OC)o1`, the compound was called inactive. Take `O=C(c1cccs1)N1CCC(N2CCN(c3ccccc3)CC2)CC1`: the result was inactive. `N#Cc1c(/N=C/c2cccs2)sc2c1CCCCC2`: the compound was called inactive. Take `Cc1ccc(NC(=O)CCNC(=O)c2ccccc2)cc1F`: the outcome was inactive. Same read-out and setting: under `Cc1c(/C=N/NC(=O)c2sc3ccccc3c2Cl)cnn1C` stands “inactive”; under `Cc1cc(C)cc(N(C(=O)CNC(=O)c2cccs2)C(C(=O)NC2CCCC2)c2cccnc2)c1` (stereo unspecified), “inactive”; under `CC(C)OC(=O)Cn1c(=O)sc2ccccc21`, “inactive”. Same read-out and setting: under `CC(=O)Nc1cccc(NS(=O)(=O)Cc2ccc(Cl)cc2)c1` stands “inactive”; under `COc1ccc(C(=O)NNS(=O)(=O)c2ccccc2)cc1OC`, “inactive”. Regarding `O=C(NCc1ccccc1)c1ccc(CNc2c(N3CCCC3)c(=O)c2=O)cc1`, the compound was called inactive. The same measure, in the same setting: under `C[C@H]1COc2c(N3CCN(C)CC3)c(F)cc3c(=O)c(C(=O)O)cn1c23` stands “inactive”.

Consider `CCCCc1cc(=O)oc2cc(C)cc(OCC(=O)NCC3CCC(C(=O)O)CC3)c12` (stereo unspecified), for which the compound was called inactive. Same read-out and setting: under `Cc1ccc(CNC(=O)CCC(=O)Nc2nnc(C)s2)cc1` stands “inactive”; under `CCOc1cc(S(=O)(=O)N2CCN(CC)CC2)ccc1Cl`, “inactive”.

With `O=C(NCc1ccc2c(c1)OCO2)c1ccc2c(c1)C(=O)N(Cc1cccnc1)C2=O`, the outcome was inactive. On the same count and under the same terms, under `CCOC(=O)C1CCN(C(=O)CCc2nc3ccccc3[nH]2)CC1` stands “inactive”; under `NS(=O)(=O)c1ccc(CCNS(=O)(=O)c2cccc(C(=O)O)c2)cc1`, “inactive”; under `O=C(NC(=O)c1ccccc1)OCC1CCCN2CCCCC12` (stereo unspecified), “inactive”.

`N=c1ccccn1CC(O)COc1ccccc1` (stereo unspecified): the compound was called inactive. Consider `COc1cc(/C=C2/C(=O)NN(c3ccc(C)c(Cl)c3)C2=O)cc([N+](=O)[O-])c1O`, for which the outcome was inactive. Take `O=C(O)c1ccc(S(=O)(=O)NC2CC2)cc1`: the call was inactive.

Take `C#CCOCCOCCOCCNc1nc(N2CCN(C(=O)[C@H](Cc3ccc(O)cc3)n3cc([C@@H](N)C(C)CC)nn3)CC2)nc(N2CCN(C(=O)[C@H](Cc3cc4ccccc4[nH]3)n3cc([C@@H](N)Cc4ccc(O)cc4)nn3)CC2)n1` (stereo partly specified): the result was inactive. The same measure, in the same setting: under `NC1=NC(c2cccc(O)c2)n2c(nc3ccccc32)N1` (stereo unspecified) stands “inactive”. The same measure, in the same setting: next, `COc1ccc(CCC(=O)NCc2cn3ccccc3n2)cc1`: “inactive”. On the same count and under the same terms, under `O=C(NC(O)C(=O)c1ccccc1)c1ccc(F)cc1` (stereo unspecified) stands “inactive”. `Cc1ccc(N2CC(C(=O)OCc3ccccc3F)CC2=O)cc1` (stereo unspecified): the compound was classed as inactive.

As to `CCn1cc(C(=O)O)c(=O)c2cc(F)c(N3CCN(C(=S)NC(=O)c4ccccc4C)CC3)cc21`, the compound was called inactive.

For the compound `COCCN1CC(=O)N2C(c3cccc(OC)c3)c3[nH]c4ccccc4c3C[C@H]2C1=O` (stereo partly specified), the compound was classed as inactive. Still for that read-out and setting: under `O=C(NC1CCCC1)c1ccc(Br)s1` stands “inactive”. As for `Cc1cccc(NCN2C(=O)c3ccccc3C2=O)c1`, the compound was called inactive. On to `Cc1cnc(NC(=O)CN2C(=O)C3CC=CCC3C2=O)s1` (stereo unspecified), for which the result was inactive. The same measure, in the same setting: next, `CC(C)c1ccc(C2C(C#N)=C(N)Oc3c2oc(CO)cc3=O)cc1` (stereo unspecified): “inactive”; `NC(=O)c1ccc(N=C2C(=O)Nc3ccc([N+](=O)[O-])cc32)cc1`: “inactive”.

On to `CC(/C=C\c1cccnc1)=C/C(=O)O`, for which the call was inactive. With `NCCCCCc1nnc(SCc2ccc(Cl)cc2Cl)o1`, the outcome was inactive. Still for that read-out and setting: next, `COc1cc2c(cc1OC)CN(C(=O)CCCN1C(=O)c3ccccc3C1=O)CC2`: “inactive”. `CCOC(=O)C1=C(C(C)=O)C(c2cccnc2)C(C#N)=C(N)O1` (stereo unspecified): the call was inactive. On the same count and under the same terms, under `O=C(CSc1nc2c(c(=O)n1-c1ccc(F)cc1)SCC2)NCc1ccco1` stands “inactive”; under `CC(C)n1cnnc1SCC(=O)Nc1ccc(Br)cc1F`, “inactive”; under `Cc1nn(C)c(C)c1NC(=O)c1ccc(S(=O)(=O)N(C)C)cc1`, “inactive”. Consider `COc1ccc(C2C3=C(CC(C)(C)CC3=O)Nc3cc4c(cc32)OCO4)cc1` (stereo unspecified), for which the result was inactive. On the same count and under the same terms, next, `O=c1ccnc(Sc2ncccc2[N+](=O)[O-])[nH]1`: “inactive”. Same read-out and setting: next, `CC[C@H]1OC(=O)[C@H](C)[C@@H](O[C@H]2C[C@@](C)(OC)[C@@H](O)[C@H](C)O2)[C@H](C)[C@@H](O[C@@H]2O[C@H](C)C[C@H](N(C)C)[C@H]2O)[C@](C)(O)C[C@@H](C)CN(C)[C@H](C)[C@@H](O)[C@]1(C)O`: “inactive”; `COc1cc(NS(=O)(=O)c2ccc(NC(=S)Nc3ccccc3)cc2)nc(OC)n1`: “inactive”; `O=C1CC(=O)CC(c2ccco2)C1`: “inactive”. As for `CCn1c(CNC(=O)c2ccc(OC)cc2)nnc1SC`, the result was inactive.

`CC(=O)c1ccc(OC(=O)c2cc3ccccc3oc2=O)cc1`: the compound was classed as inactive. On the same count and under the same terms, next, `COc1ccc(NC(=O)c2ccc3nc[nH]c3c2)cc1`: “inactive”; `COC(=O)c1cn(C(=O)c2ccco2)c2ccccc12`: “inactive”; `CCN1CCN(Cc2ccc(NC(=O)c3ccc(C)c(NC(=O)C(=O)c4c[nH]c5ccccc45)c3)cc2C(F)(F)F)CC1`: “inactive”. Consider `Cn1nnnc1SCC(=O)Nc1ccccc1-c1ccccc1`, for which the outcome was inactive. On the same count and under the same terms, under `CCn1c(SCC(=O)Nc2oc(-c3ccccc3)c(-c3ccccc3)c2C#N)nnc1-c1ccco1` stands “inactive”; under `Cc1ncc(CC(=O)n2cc(C(=O)c3cc(F)ccc3O)cn2)s1`, “inactive”. In the case of `COc1ccc(C(CC(=O)O)NC(=O)C2CCCCC2)cc1` (stereo unspecified), the compound was called inactive. On to `O=C(c1cccs1)N1CCN(S(=O)(=O)c2ccccc2)CC1`, for which the outcome was inactive. The same measure, in the same setting: next, `COc1ccc(Cl)cc1NC(=O)c1cc(-c2ccccc2)on1`: “inactive”; `C#CCOCCOCCOCCNc1nc(N2CCN(C(=O)[C@H](CCCCN)n3cc([C@@H](N)CC(C)C)nn3)CC2)nc(N2CCN(C(=O)[C@H](Cc3cc4ccccc4[nH]3)n3cc([C@@H](N)Cc4ccc(O)cc4)nn3)CC2)n1`: “inactive”.

As for `CO[C@@]1(NC(=O)C2SC(=C(C(N)=O)C(=O)O)S2)C(=O)N2C(C(=O)O)=C(CSc3nnnn3C)CS[C@@H]21` (stereo partly specified), the call was inactive.

On to `CC1=NOC(=O)/C1=C/c1ccc(O)cc1`, for which the compound was called inactive. The same measure, in the same setting: under `Fc1ccccc1CCNCc1ccccc1` stands “inactive”; under `CCn1cc(C(=O)O)c(=O)c2cc(F)c(N3CCN(C(=O)Nc4ccccc4)CC3)cc21`, “inactive”. Consider `COc1ccc(Cl)cc1S(=O)(=O)N1CCN(C(=O)c2ccco2)CC1`, for which the call was inactive. Still for that read-out and setting: under `C#CCOCCOCCOCCNc1nc(N2CCN(C(=O)[C@H](Cc3ccc(O)cc3)n3cc([C@@H](N)CC(C)C)nn3)CC2)nc(N2CCN(C(=O)[C@H](Cc3ccc(O)cc3)n3cc([C@@H](N)CC(C)C)nn3)CC2)n1` stands “inactive”; under `O=C(O)c1ccc(CSc2nnnn2C2CCCCC2)cc1`, “inactive”. On the same count and under the same terms, next, `COC(=O)c1ccc(NC(=O)c2ccccc2N(C)S(=O)(=O)c2ccccc2)cc1`: “inactive”; `CCOC(=O)c1sc(N)c(C(=O)OC)c1C`: “inactive”. Same read-out and setting: under `COc1cc(OC)nc(NC(=O)C(C)C)n1` stands “inactive”. As to `C[C@]1(OC(=O)/C=C/c2ccccc2)C[C@@H](O)[C@]2(O)C=CO[C@@H](O[C@@H]3O[C@H](CO)[C@@H](O)[C@H](O)[C@H]3O)[C@@H]21`, the compound was classed as inactive.

`O=[N+]([O-])c1ccc(CN2CCSCC2)cc1`: the call was inactive. With `NC(=O)c1cc(S(=O)(=O)Nc2cccc(F)c2)co1`, the result was inactive. With `O=C(N/N=C/c1ccc(F)c(F)c1)c1cc2c(s1)-c1ccccc1CC2`, the compound was called inactive. `O=C(COc1ccc(Cl)cc1)N1CCN(C2CCCC2)CC1`: the min viability turned out to be 92.7% and the call was inactive. For the compound `O=C(/C=C/c1ccccc1)OCc1cnc(Cl)s1`, the compound was classed as inactive. For the compound `CCOC(=O)c1cccc(NC(=O)C2CCC(CNc3c(N4CCOCC4)c(=O)c3=O)CC2)c1` (stereo unspecified), the outcome was inactive. As to `Cc1cc(C(=O)Nc2cccnc2)on1`, the outcome was inactive. Consider `O=c1c2ccccc2[nH]c2ccccc12`, for which the result was inactive.

Regarding `CCN1CCN(C(=O)c2cc3ccc(OC)cc3[nH]2)CC1`, the result was inactive.

As for `CC(C)(C)NC(=O)/C=C/c1ccc(C(F)(F)F)cc1`, the result was inactive. Same read-out and setting: under `COc1cccc(CNc2nn[nH]n2)c1OC` stands “inactive”. Same read-out and setting: next, `Nc1ccc(S(=O)(=O)Nc2ccc(Cl)nn2)cc1`: “inactive”. The same measure, in the same setting: next, `O=C(NC1(C(F)(F)F)C(=O)Nc2c1c(=O)[nH]c(=O)n2-c1ccccc1)c1ccncc1` (stereo unspecified): “inactive”.
